From PubChem BioAssay
Only some compounds are listed: those with a hit (about 4.9% of all), similar ones and a draw of the others.
PP5 inh – inhibitors of human protein phosphatase 5 (PP5) | 0.18% of 320,000 active | inhibition, % at 6.7 µM | P53041 | purified PP5c, OMFP substrate fluorescence;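 active = inhibition above the campaign's mean inhibition across all tested compounds plus 3 SD, cut at about 9.5% in these data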;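 note: 0% = DMSO only and 100% = 100 µM cantharidin control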
CSC inhib – cancer stem cell inhibition; cancer stem cell-like cells viability, luminescence; inhibition, % at 7.5 µM; 1.1% of 300,000 active; AID 2717; in the data active = inhibition above about 75%; inconclusive = no clear call, values can overlap the other calls; tested in HMLE shEcad cells
Beta cell apopt – beta cell apoptosis inhibition. protection from apoptosis, % (no concentration beside the values). AID 435005. INS-1E cytokine-induced death, ATP luminescence, 48 h; percent of positive-control rescue, neutral wells zero. 0.8% of 300,000 active;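 active = Every replicate reaches about 75%, or at least half do and their mean reaches it too, limit read from the data; inconclusive = At least half of replicates reach the limit but their mean does not; inactive = Under half of replicates reach the limit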;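 note: 0% = cytokine-treated negative control wells and 100% = positive control rescue; higher means more ATP so stronger rescue from cytokine killing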
PP1 counter – blocks human PP1-alpha phosphatase, a PP5 counter-screen; inhibition, % at 6.7 µM; 0.9% of 320,000 active; AID 2235; P62136; purified PP1alpha, OMFP fluorescence;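 active = inhibition above the mean inhibition of all tested compounds plus 3 SD, computed separately for each screening campaign, cut at about 15% in these data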
Mdm2-MdmX inh – disrupts the human Mdm2-MdmX interaction; O15151+Q00987; SaOS-2 split-luciferase Mdm2/MdmX complementation, luminescence; inhibition, % at 8 µM; 3% of 330,000 active;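 active = inhibition of at least 50% at 8 µM in the primary screen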
Target sequence (O15151 whole entry, looked up): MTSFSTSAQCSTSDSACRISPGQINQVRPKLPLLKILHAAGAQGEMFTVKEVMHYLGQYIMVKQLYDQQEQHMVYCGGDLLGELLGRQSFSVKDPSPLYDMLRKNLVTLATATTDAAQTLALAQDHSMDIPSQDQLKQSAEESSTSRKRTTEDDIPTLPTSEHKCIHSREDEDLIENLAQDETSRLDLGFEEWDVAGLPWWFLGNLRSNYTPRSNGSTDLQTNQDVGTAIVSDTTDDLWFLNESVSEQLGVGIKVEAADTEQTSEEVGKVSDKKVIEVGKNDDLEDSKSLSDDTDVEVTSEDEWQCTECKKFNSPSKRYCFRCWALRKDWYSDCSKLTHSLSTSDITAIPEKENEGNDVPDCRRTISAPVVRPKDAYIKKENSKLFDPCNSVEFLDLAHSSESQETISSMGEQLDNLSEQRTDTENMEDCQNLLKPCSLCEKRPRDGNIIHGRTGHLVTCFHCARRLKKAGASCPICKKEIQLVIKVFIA
Target sequence (Q00987 whole entry, looked up): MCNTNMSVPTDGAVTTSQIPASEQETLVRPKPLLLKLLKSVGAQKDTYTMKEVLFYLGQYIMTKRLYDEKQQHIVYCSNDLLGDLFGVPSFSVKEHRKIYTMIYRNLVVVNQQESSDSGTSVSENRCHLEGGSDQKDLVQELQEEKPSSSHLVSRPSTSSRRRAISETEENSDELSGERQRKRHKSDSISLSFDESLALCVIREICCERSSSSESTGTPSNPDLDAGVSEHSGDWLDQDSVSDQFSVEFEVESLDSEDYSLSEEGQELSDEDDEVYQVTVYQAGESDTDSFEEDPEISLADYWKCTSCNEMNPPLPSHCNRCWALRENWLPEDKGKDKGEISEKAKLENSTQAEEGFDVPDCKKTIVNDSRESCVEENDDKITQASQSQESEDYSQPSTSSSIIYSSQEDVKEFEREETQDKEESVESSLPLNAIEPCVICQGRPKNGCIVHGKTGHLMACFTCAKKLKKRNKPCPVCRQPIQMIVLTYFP
Calb FLC – affects C. albicans growth with fluconazole. 0.57% of 300,000 active. growth inhibition, % (no concentration beside the values). C. albicans CaCi-2 (fluconazole-resistant clinical isolate) + fluconazole, Alamar Blue growth, 48 h;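 active = growth inhibition above about 58% in most replicates, limit read from the data, passing the limit was not always enough; inconclusive = exactly half the replicates above a set limit; inactive = most replicates below a set limit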;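 note: all wells also contain fluconazole at 8 µg/ml as a sub-toxic cotreatment; 0% = median of DMSO wells and 100% = median of geldanamycin control wells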
Mdm2-MdmX conf – human Mdm2/MdmX binding inhibition, confirmed; shares compounds with Mdm2-MdmX inh; luminescent assay; inhibition, % at 8 µM; 55% of 10,000 active; in the data active = inhibition above about 40%
FLuc counter – full-length luciferase inhibition in Mdm2/MdmX counter-screen; AID 504607; inhibition, % at 8 µM; shares compounds with Mdm2-MdmX inh; 77% of 6,200 active; SaOS-2 full-length luciferase counterscreen, luminescence;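 active = mean inhibition at 8 µM reaching about 37%, which flags the compound as non-specific, limit read from the data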;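 note: p53-null SaOS-2 cells with luciferase driven by a doxycycline-inducible promoter; compound on cells about two nights before reading with doxycycline added after day one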
Active calls of the source: *; ? = inconclusive; . = no result given.

SMILES	PP5 inh	CSC inhib	Beta cell apopt	PP1 counter	Mdm2-MdmX inh	Calb FLC	Mdm2-MdmX conf	others
CN(CC(=O)NCCc1ccc(S(N)(=O)=O)cc1)S(=O)(=O)/C=C/c1ccccc1	3	-8	-5	0	26	2	.
COc1ccc(N2CCN(C(=O)CN3C(=O)NC4(CCCc5ccccc54)C3=O)CC2)cc1 (stereo not drawn)	1	.	3	-4	6	-4	.
COc1ccccc1CNS(=O)(=O)c1ccc(-c2cnc(C3CC3)o2)cc1	4	65	19	0	54*	18	55*	FLuc counter=66*
CC(=O)Nc1ccc(NC2=C(Cl)C(=O)c3ccccc3C2=O)cc1	.	.	.	.	100*	37	100*	FLuc counter=52*
CC(=O)O[C@H]1C(=O)[C@@]2(C)[C@H]([C@H](OC(=O)c3ccccc3)[C@]3(O)C[C@H](OC(=O)[C@H](O)[C@@H](NC(=O)c4ccccc4)c4ccccc4)C(C)=C1C3(C)C)[C@]1(OC(C)=O)CO[C@@H]1C[C@@H]2O	-4	63	-15	-2	65*	.	64*	FLuc counter=57*
O=C(N/N=C/c1ccc(Cl)c([N+](=O)[O-])c1)c1cc(-c2ccc3c4c(cccc24)CC3)n[nH]1	-3	136*	4	2	100*	11	91*	FLuc counter=61*
Cc1nc2ccccc2c(=O)n1/N=C/c1c(O)ccc2oc3c(c12)CCCC3	2	82*	93*	-4	63*	0	38	FLuc counter=50*
Cc1ccccc1NC(=O)c1cc(C(=O)c2cc(Cl)ccc2O)cn(-c2ccccc2C)c1=O	4	9	73	8	78*	20	71*	FLuc counter=50*
COc1cccc(CNC(=O)c2cc(S(=O)(=O)N3CCCC3)cn2C)c1	-2	-7	-6	1	2	-5	.
COc1cc(NC(=O)c2cccc3c2C(=O)N(C2CCCCC2)C3)cc(OC)c1OC	4	8	8	0	78*	33	43*	FLuc counter=61*
O=C(NC1CCCCC1)c1ccc(-n2cncn2)c([N+](=O)[O-])c1	.	-18	5	.	-11	.	.
O=C(COC(=O)C(O)c1ccccc1)NC12CC3CC(CC(C3)C1)C2 (stereo not drawn)	-3	.	2	5	5	5	.
O=C(N/N=C/c1cccc([N+](=O)[O-])c1O)C(O)(c1ccccc1)c1ccccc1	1	10	.	14	18	55	.
CCOCCCNC(=O)c1ccc2c(c1)N=C(CC)c1cc(Br)ccc1S2	1	69	30	4	66*	-6	60*	FLuc counter=113*
CCCc1ccc(S(=O)(=O)N2CCN(C(C)C(=O)NCc3ccccc3)CC2)cc1 (stereo not drawn)	.	.	.	.	30	.	.
Cc1cc(C)cc(N(CC(=O)NCCSCc2ccccc2)S(C)(=O)=O)c1	3	-5	3	-1	21	?	.
COC(=O)c1ccccc1NC(=O)CSc1nnnn1CC(=O)O	1	.	-8	-2	13	-7	.
Cc1noc(C)c1C(=O)OCC(=O)Nc1ccc(S(N)(=O)=O)cc1	2	-13	2	0	24	.	.
CCS(=O)(=O)N1CCN(S(=O)(=O)c2ccc3c(c2)OCCO3)CC1	1	-5	-2	2	-11	8	.
COc1ccc([C@H]2CC(=O)C=C(c3ccc(F)cc3OCc3ccccc3)C2)cc1OC	5	20	14	1	33	.	.
COc1ccccc1CNC(=O)C1CC(c2ccccc2C(F)(F)F)=NO1 (stereo not drawn)	3	4	-6	3	19	0	.
CCN(CC)S(=O)(=O)c1cccc(C(=O)/C=C2/N(C)c3ccccc3C2(C)C)c1	1	41	28	1	2	6	.
O=C(O)c1cc2ncc(CCO)cn2n1	1	10	.	2	-9	1	.
COc1cc(/C=C/C(=O)N2C(=O)c3cccc(N)c3C2=O)cc(OC)c1OC	1	.	-17	1	71*	-16	58*	FLuc counter=79*
Cc1ccc(-c2nc3ncccc3o2)cc1NC(=O)Cc1ccc(Cl)cc1	-1	.	6	-1	93*	5	26
SMILES	PP5 inh	CSC inhib	Beta cell apopt	PP1 counter	Mdm2-MdmX inh	Calb FLC	Mdm2-MdmX conf	others
COC(=O)c1cc(O)cc(OC)c1C(=O)c1c(O)cc(C)cc1O	-1	18	.	5	-14	12	.
Cc1ccc(/C=C2\SC(=S)N(CC(=O)Nc3cccnc3)C2=O)cc1	3	8	-1	-1	18	-1	.
CCCC(=NCCc1c(C)[nH]c2ccccc12)C1=C(O)CC(c2ccccc2)CC1=O (stereo not drawn)	8	.	26	0	52*	0	53*	FLuc counter=55*
Cc1cc(NC(=O)CN(C)CC(=O)Nc2ccc(Cl)cc2)no1	.	-3	-6	.	-9	.	.
O=C(OCn1ncc(Br)c(Br)c1=O)c1ccc(F)cc1	3	-43	100*	3	99*	-11	100*	FLuc counter=0
Cc1nc2c(sc3nc(N4CCOCC4)c4c(c32)CC(C)(C)OC4)c(-c2ccc(Cl)cc2)c1C(=O)O	3	40	8	7	64*	-3	32
Cc1ccc(OCC(=O)Nc2ccncc2)cc1	.	-14	-4	.	13	1	.
COc1ccc(C(=O)CSc2ccc(-c3ccccc3)nn2)cc1	1	-9	1	3	6	-2	.
COc1ccc(-c2oc3ncnc(NCCCN4CCOCC4)c3c2-c2ccc(OC)cc2)cc1	4	20	0	5	60*	15	31
CCc1nnc(NC(=O)CSc2nnc(COc3ccccc3)n2-c2ccc(C)cc2)s1	0	-1	-8	-2	2	21	.
Cc1cc(C)c2oc(-c3ccc(C)c(NC(=S)NC(=O)c4cccs4)c3)nc2c1	1	.	-3	-4	77*	-2	0
c1ccc(-c2sc3ccccc3c2-c2ccc(OCCN3CCCCC3)cc2)cc1	.	71	-3	.	5	.	.
CCOC(=O)C1(Cc2ccccc2C(F)(F)F)CCN(C2CCN(C(C)C)CC2)CC1	-2	23	9	-3	73*	-9	59*	FLuc counter=54*
CCOc1ccc(C(=O)O/N=C(\N)c2ccc([N+](=O)[O-])cc2)cc1OCC	-1	.	.	0	60*	-1	52*	FLuc counter=125*
O=C(c1ccc(S(=O)(=O)Cc2ccccc2F)c([N+](=O)[O-])c1)N1CCCC1	2	1	-43	3	28	14	.
